Consider 90 compounds from PubChem BioAssay AID652067 (The Scripps Research Institute Molecular Screening Center, 2013).

Hit rate of the full screen: of about 370,000 compounds, about 5,400 (1.5%) were called active.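 Rule for the calls: active = activation above the mean of all tested compounds plus 3 SD (cut at about 5.5% in these data); inactive = the rest.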 The list comes from a sample in which actives are over-represented; it also holds similar structures and randomly drawn compounds.

This assay relates to DAF-12 nuclear receptor (Haemonchus contortus). The assay can be described thus: hcDAF-12 driven luciferase reporter activation – cell-based, luminescence, HEK293, lit1-tk-luc reporter, primary screen (AID 652067).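 Note: 100% = response to 3 µM Δ7-dafachronic acid high control.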 Particulars: HEK293 hcDAF-12 lit1-tk-luc reporter, at 6.8 µM, stronger effect = higher value, 0% DMSO, 100% Δ7-dafachronic acid.
With `C[C@H](O)[C@@H]1CN2CCc3ccc(-c4ccc5c(c4)OCO5)cc3[C@@H]2C[C@@H]1N(C)C(=O)C1CCCCC1`, the activation was -0.66% (inactive). Take `Cc1ccc(NC(=O)c2csc3c2CCCC3)cc1`: the activation was 11.3% (active).

Turning to `O=C(NC1CCC1)c1ccc(C#Cc2cccc(F)c2)c[n+]1[O-]`, the activation is 1.33% (inactive). For `CCn1c(Cc2ccc(OC)cc2)nnc1SCC(=O)Nc1ccc(N2CCOCC2)cc1` the value was 0.15% (inactive). As to `CCc1ccc(NC(=O)N2CCc3ccccc3C2)cc1`, the activation is 10.8% (active). Consider `CCC(NC(=O)C1C2C=CC3(CN(Cc4ccccc4)C(=O)C13)O2)c1ccccc1` (stereo not given), for which the activation was -1.89% (inactive). Next, `O=C(C1CCN(S(=O)(=O)c2ccccc2)CC1)N1CCN(C2CCCCC2)CC1`: -1.68% (inactive); `O=[N+]([O-])c1ccc2c(c1)C(O)n1nc(-c3ccccc3)nc1S2` (stereo not given): 0.58% (inactive). Next, `Cc1cc(N2CCN(C(=O)OC(C)(C)C)C[C@H]2C)ccc1N1CCN(Cc2ccccc2)[C@H](C)C1`: 1.47% (inactive); `Cc1nnc(SCC(=O)N2CCN(c3ccccc3)CC2)n1-c1ccccc1`: 6.51% (active); `Cc1ccc2nc(NC(=O)C3CSC4(C)CCC(=O)N34)sc2c1` (stereo not given): -0.71% (inactive). Regarding `CCC(=O)OCCCN1C(=O)CCC12CCC(c1ccccc1)CC2` (stereo not given), the activation was -1.9% (inactive). Next, `Cc1ccnc(NC(=O)CCCOc2ccccc2)c1`: 2.54% (inactive); `COC(=O)[C@]12C[C@H](CC(=O)NCC34CC5CC(CC(C5)C3)C4)C(=O)N(Cc3ccc(Cl)cc3Cl)C1=C[C@H](COCc1ccccc1)O[C@@H]2C`: -1.65% (inactive); `Cc1ccc(CN2CCN(Cc3ccccc3-c3ccco3)CC2CCO)o1` (stereo not given): -0.79% (inactive). Consider `COc1ccc(C(=O)C[n+]2ccc(C)cc2)cc1`, for which the activation was 6.64% (active). For `COc1ccc(C(C)(O)c2nc(-c3cc(F)cc(F)c3)cs2)cc1` (stereo not given) the value was -1.58% (inactive); for `Cc1ccc(-n2c(COc3ccccc3)nnc2SCC(=O)Nc2ccc3c(c2)OCCO3)cc1`, -2.77% (inactive); for `CC1CCN(c2ccc(C(=O)O)cc2NS(=O)(=O)c2ccc(Br)s2)CC1`, 0.68% (inactive). As to `COc1ccc(CNC(=O)COc2ccccc2C(=O)c2cnn(-c3ccccc3)c2)cc1OC`, the activation is 3.06% (inactive). For `COC(=O)C12C=C3CC(c4ccccc4)=C3C(=O)N1Cc1[nH]c3ccccc3c1C2` (stereo not given) the value was 1.08% (inactive); for `COc1ccc(/C(O)=C2/C(=O)C(=O)N(CC3CCCO3)C2c2ccc(OC)c(OC)c2)cc1` (stereo not given), -1.07% (inactive); for `Cc1cc(C(F)(F)F)c(C#N)c(SCC(=O)NC2CC2)n1`, -2.02% (inactive). For `Cc1cc(N)n2nc(-c3ccc(C(C)(C)C)cc3)cc2n1` the value was 17.7% (active); for `CC(C)(C)c1ccc(C(=O)Nc2cc(Cl)c(Br)cc2C(=O)O)cc1`, 2.27% (inactive); for `C=CCN1C(=O)N(Cc2ccccc2)c2ccccc2S1(=O)=O`, 2.1% (inactive). `C[C@H]1CCC/C=C/C(=O)c2c(O)cc(O)cc2CC(=O)O1`: the activation was -4.76% (inactive). As to `CCc1c(C)nc2c(OC)cccc2c1Cl`, the activation is -0.4% (inactive). With `COC(=O)C1CN(Cc2cn(Cc3ccc(F)cc3)nn2)CCS(=O)(=O)N1Cc1ccc(Cl)cc1` (stereo not given), the activation was -3.19% (inactive). With `CCCCNC(=O)C[C@H]1C[C@@]2(C(=O)OC)C(=C[C@H](COCc3ccccc3)O[C@@H]2C)N(Cc2ccc(Cl)cc2Cl)C1=O`, the activation is -3.26% (inactive). Next, `Cc1cc(O)cc(O)c1C(=O)Cc1cnn(-c2ccccc2)c1`: -1.81% (inactive). As for `CCCCOCCCNC(=O)C[C@H]1C[C@@]2(C(=O)OC)C(=C[C@H](COCc3ccccc3)O[C@@H]2C)N(Cc2cccc3ccccc23)C1=O`, the activation is -1.88% (inactive).

For `Cn1c(=O)cc(SCC(=O)N2CCCC2)c2cc(Cl)ccc21`, the activation is 0.28% (inactive). For the compound `O=C(NCCCn1ccnc1)c1cc(Br)c(Br)s1`, the activation was -2.07% (inactive).

Regarding `O=C(C(=O)N1CCC(CNC(=O)c2cccnc2Cl)CC1)c1cccs1`, the activation was -0.06% (inactive). For `COc1nc(N=C(N)N)nc2c(C)cccc12`, the activation is 6.14% (active). As to `O=c1[nH]c(-c2ccccc2)cn1C1CCN(Cc2ccc(-c3nc4ccc(F)cc4nc3-c3ccccc3)cc2)CC1`, the activation was 0.07% (inactive). For `CN(C)CCNC(=O)c1ccc(-c2cn3c(-c4ccc(Oc5ccccc5)cc4)cnc3cn2)cc1` the value was -0.28% (inactive); for `COc1cccc(/C=C/C(=O)Nc2ccc3c(c2)OCCO3)c1`, 3.26% (inactive).

Consider `COC(=O)[C@]12C[C@H](CC(=O)NCc3cccc(C(F)(F)F)c3)C(=O)N(Cc3ccc4c(c3)OCO4)C1=C[C@H](COCc1ccccc1)O[C@@H]2C`, for which the activation is 0.41% (inactive).

`NNC(=O)C1CCCn2c1nc1sc3c(c1c2=O)CCCC3` (stereo not given): the activation was 8.63% (active). For `COC(=O)[C@H](C(C)C)N(CCCc1cn(Cc2ccccc2)nn1)S(=O)(=O)c1ccc(F)cc1Br` the value was -4.11% (inactive); for `Cc1ccc(-n2c(SCC(=O)Nc3ccc(S(=O)(=O)Nc4nccs4)cc3)nnc2-c2ccncc2)cc1`, -0.82% (inactive); for `CN(CCc1ccccc1)C(=O)Cn1nc(-c2ccccc2)ccc1=O`, -1.21% (inactive). For `CC(OC(=O)Cc1ccc(F)cc1)C(=O)N1CCc2ccccc21` (stereo not given) the value was -0.21% (inactive). Next, `O=C(/C=C/c1cnc2ccccc2n1)NC1CCCCCC1`: 8.85% (active).

For the compound `CN[C@H]1C[C@H]2c3cc(N4CCOCC4)ccc3CCN2C[C@H]1[C@H](C)O`, the activation is 0.66% (inactive). Next, `Cc1ccccc1CN1CCCCC(NC(=O)c2cccc(C#N)c2)C1=O` (stereo not given): -2.63% (inactive); `COc1ccc(-n2nnnc2SCC(=O)NCc2cccs2)cc1`: -2.07% (inactive).

As to `O=C(Nc1ccccc1C(=O)NCCCn1ccnc1)c1ccc(Cl)cc1Cl`, the activation was -0.66% (inactive). For `O=C(O)c1ccccc1-c1ccccc1C(=O)Nc1ccccc1Br` the value was 1.04% (inactive). Next, `Cc1ccc(NN=Nc2nc3c([nH]2)c(=O)n(C)c(=O)n3C)cc1`: 9.25% (active).

For the compound `CC(Oc1ccccc1)C(=O)NN1Cc2ccccc2C1=N` (stereo not given), the activation is -1.32% (inactive).

On to `O=C(O)c1c(NC(=O)N2CCCC2)sc2c1CCCC2`, for which the activation is -0.22% (inactive). With `Cc1ccc(C(=O)C2CCN(CC(=O)NCCC(C)C)CC2)cc1`, the activation was -1.66% (inactive). Next, `O=C(NC(Cc1c[nH]c2ccccc12)C(=O)O)/C(=C/c1ccco1)NC(=O)c1ccccc1` (stereo not given): 6.62% (active); `CSc1nc2nc3c(c(=O)n2[nH]1)CCC3`: 0.72% (inactive).

Regarding `COc1cccc(CN(C)C(=O)CC23CC4CC(CC(C4)C2)C3)c1OC`, the activation was -1.43% (inactive). On to `COC1=C[C@H](C(=O)NCCNC(C)=O)[C@H](C)[C@@H](c2ccccc2)CC1=O`, for which the activation is -2.16% (inactive). Next, `Cc1ccc(NC(=O)c2cc3ccccc3o2)cc1`: 10.5% (active). On to `O=C(NCCc1cccc(F)c1)C1CCCN(c2nc3ccccc3s2)C1` (stereo not given), for which the activation was -1.62% (inactive). `CCOc1ccc(NC(=O)CSc2ncnc3c2sc2ccccc23)cc1`: the activation was 2.39% (inactive). For `CCc1ccc(-c2cc(C(=O)NN3CCN(C)CC3)c3ccccc3n2)cc1` the value was 6.67% (active).

Turning to `Cc1c(Cl)cccc1NC(=O)NCc1ccc(C)n1C`, the activation is 6.25% (active). For `CC(C)N1CCCCC(NC(=O)c2ccc3ccccc3c2)C1=O` (stereo not given) the value was -0.97% (inactive). Consider `Cc1cnc(NC(=O)c2ccc(Cl)nc2)s1`, for which the activation was 7.6% (active).

As for `O=C(CSc1nc2sc3c(c2c(=O)n1-c1ccccc1)CCCC3)NN=Cc1ccc(OCc2ccccc2)cc1`, the activation was -1.69% (inactive).

As for `Cc1ccc(-n2c(SCC(=O)Nc3cccc4ccccc34)nnc2-c2ccco2)cc1`, the activation is -2.24% (inactive). As for `CSc1ccc(Oc2cccc3c2S(=O)(=O)N([C@H](C)c2ccccc2)C[C@@H](COCc2ccccc2)O3)cc1C`, the activation was 0.01% (inactive). For `O=C(c1cc(-c2ccccc2O)on1)N1CCCC1` the value was 7.33% (active); for `COc1ccc(-c2cc(-c3nnc(SCC(=O)Nc4cccc5ccccc45)n3N)[nH]n2)cc1`, 0.47% (inactive). For `C[C@@H]1COc2cccc(N3CCCC3)c2S(=O)(=O)N1C` the value was -0.39% (inactive).

As for `N#CC(=C1SC=CS1)c1nc(-c2ccccc2)cs1`, the activation was 5.72% (active). For `CN(CC(=O)NC(=O)Nc1ccccc1F)Cc1ccccc1` the value was -0.6% (inactive).

For the compound `CCSc1ccccc1C(=O)Nc1ccc2c(c1)OCO2`, the activation is 3.08% (inactive). As for `Cn1c(=NC(=O)c2ccco2)sc2cccc(F)c21`, the activation is 10.7% (active). With `CCOC(=O)C1=C(C(=O)OCC)C2N(Cc3ccc(C#N)cc3)c3ccccc3[C@@]23C[C@@H](C(=O)OC)N(S(=O)(=O)c2ccc(F)cc2)C3=N1` (stereo not given in full), the activation was 0.61% (inactive). In the case of `Oc1ccc(/C=C/c2c(F)cccc2F)c2cccnc12`, the activation is -3.66% (inactive). For `O=C(CN1CCCc2ccccc21)NCc1ccc(F)cc1` the value was -1.35% (inactive); for `O=C1CCCCN1CCCC(=O)N1CCCC(Nc2ccc(F)cc2)C1` (stereo not given), -0.38% (inactive); for `Cc1ccc(-n2cc3ccc([N+](=O)[O-])cc3n2)cc1`, 9.08% (active). For `C=CCN1[C@H](CC(C)C)COc2cccc(N3CCCC3)c2S1(=O)=O` the value was 1.33% (inactive); for `O=C(CCOc1ccccc1)NCc1ccccc1`, 0.79% (inactive); for `C/C(=N\NC(=S)Nc1ccc(C)cc1)c1cc2ccccc2o1`, -0.69% (inactive). As for `COC(=O)c1cc(S(=O)(=O)N2CCN(C(=O)C3CCCO3)CC2)cn1C` (stereo not given), the activation was 2.12% (inactive). Turning to `COC(=O)Nc1nc2ccc(C(=O)C3CC3)cc2[nH]1`, the activation is 0.63% (inactive). Consider `COC(=O)[C@]12C[C@H](CC(=O)NCc3ccc(C)o3)C(=O)N(CCC3=CCCCC3)C1=C[C@H](C(C)(C)C)O[C@@H]2C`, for which the activation is 0.28% (inactive). Regarding `Cc1csc(NC(=O)c2ccc(C)s2)n1`, the activation was 6.44% (active). As for `O=C(NCc1ccccc1)[C@H]1CCCN1C(=O)[C@H]1CCCN1C(=O)c1cc(F)cc(F)c1`, the activation was 0.44% (inactive). Consider `Cc1ccc(OC(=O)c2c(C)nn(-c3ccccc3)c2C)cc1`, for which the activation was 5.72% (active).
